From the supplement of paper PMC9492666
Where a name gives a salt, the structure may show the parent alone.

Columns and labels:
HCC1937 = experiment: relative cell viability, compound + RSL3, vs DMSO (fraction of DMSO control); higher = less growth inhibition; settings: 72 h
MDA-MB-231 = experiment: as above; settings: 72 h
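Also: breast cancer cell viability read out with the CCK-8 kit after co-treatment of each compound with the ferroptosis inducer RSL3.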

Structure (SMILES) | relative cell viability (HCC1937) | relative cell viability (MDA-MB-231)
CN(C)C(=O)Nc1cccc(-c2ccc(N(C)C)cc2)c1 [Atglistatin] + COC(=O)c1ccc([C@H]2c3[nH]c4ccccc4c3C[C@H](C(=O)OC)N2C(=O)CCl)cc1 [RSL3] | 0.321 | 0.562
C=CCc1ccc(O)c(-c2cc(CC=C)ccc2O)c1 [Magnolol] + COC(=O)c1ccc([C@H]2c3[nH]c4ccccc4c3C[C@H](C(=O)OC)N2C(=O)CCl)cc1 [RSL3] | 0.789 | 0.668
CC(C)CCC[C@@H](C)[C@H]1CC[C@H]2[C@@H]3CCC4=CC(=NO)CC[C@]4(C)[C@H]3CC[C@]12C [Olesoxime] + COC(=O)c1ccc([C@H]2c3[nH]c4ccccc4c3C[C@H](C(=O)OC)N2C(=O)CCl)cc1 [RSL3] | 0.454 | 0.689
Cc1c(C(=O)NN2CCCCC2)nn(-c2ccc(Cl)cc2Cl)c1-c1ccc(Cl)cc1 [Rimonabant] + COC(=O)c1ccc([C@H]2c3[nH]c4ccccc4c3C[C@H](C(=O)OC)N2C(=O)CCl)cc1 [RSL3] | 0.649 | 0.216
O=C(NC1CCN(CCCCC2(C(=O)NCC(F)(F)F)c3ccccc3-c3ccccc32)CC1)c1ccccc1-c1ccc(C(F)(F)F)cc1 [Lomitapide] + COC(=O)c1ccc([C@H]2c3[nH]c4ccccc4c3C[C@H](C(=O)OC)N2C(=O)CCl)cc1 [RSL3] | 0.173 | 0.391
CC1(C)CC[C@]2(C(=O)O[C@@H]3O[C@H](CO)[C@@H](O)[C@H](O)[C@H]3O)CC[C@]3(C)C(=CC[C@@H]4[C@@]5(C)CC[C@H](O[C@@H]6O[C@H](C(=O)O)[C@@H](O)[C@H](O)[C@H]6O)C(C)(C)[C@@H]5CC[C@]43C)[C@@H]2C1 [Chikusetsusaponin IVa] + COC(=O)c1ccc([C@H]2c3[nH]c4ccccc4c3C[C@H](C(=O)OC)N2C(=O)CCl)cc1 [RSL3] | 0.597 | 0.572
CCc1ccc(CCOc2ccc(CC3SC(=O)NC3=O)cc2)nc1 (stereo not drawn) [Pioglitazone] + COC(=O)c1ccc([C@H]2c3[nH]c4ccccc4c3C[C@H](C(=O)OC)N2C(=O)CCl)cc1 [RSL3] | 0.919 | 0.629
CC(C)OC(=O)C(C)(C)Oc1ccc(C(=O)c2ccc(Cl)cc2)cc1 [Fenofibrate] + COC(=O)c1ccc([C@H]2c3[nH]c4ccccc4c3C[C@H](C(=O)OC)N2C(=O)CCl)cc1 [RSL3] | 0.681 | 0.606
O=C(CC(C(=O)O)c1c[nH]c2ccccc12)c1ccc(F)cc1F (stereo not drawn) [Mitochonic acid 5] + COC(=O)c1ccc([C@H]2c3[nH]c4ccccc4c3C[C@H](C(=O)OC)N2C(=O)CCl)cc1 [RSL3] | 0.636 | 0.769
CC(C)[C@H](N=C(NS(=O)(=O)c1ccc(Cl)cc1)N1C[C@H](c2ccccc2)C(c2ccc(Cl)cc2)=N1)C(N)=O + COC(=O)c1ccc([C@H]2c3[nH]c4ccccc4c3C[C@H](C(=O)OC)N2C(=O)CCl)cc1 [RSL3] | 0.551 | 0.45
O=C(c1ccc(NS(=O)(=O)c2cccc3cccnc23)cc1)N1CCN(CC2CC2)CC1 [Mitapivat] + COC(=O)c1ccc([C@H]2c3[nH]c4ccccc4c3C[C@H](C(=O)OC)N2C(=O)CCl)cc1 [RSL3] | 0.558 | 0.654
CCC(=O)Nc1cccc(Oc2nc(Nc3ccc(N4CCN(C)CC4)cc3OC)ncc2Cl)c1 + COC(=O)c1ccc([C@H]2c3[nH]c4ccccc4c3C[C@H](C(=O)OC)N2C(=O)CCl)cc1 [RSL3] | 0.121 | 0.3
CCCc1c(OCCCOc2ccc(OCC(=O)O)cc2)ccc(C(C)=O)c1O + COC(=O)c1ccc([C@H]2c3[nH]c4ccccc4c3C[C@H](C(=O)OC)N2C(=O)CCl)cc1 [RSL3] | 0.556 | 0.757
CCCC[S+]([O-])c1sc2nc(-c3cccs3)cc(-c3ccccc3)c2c1N (stereo not drawn) + COC(=O)c1ccc([C@H]2c3[nH]c4ccccc4c3C[C@H](C(=O)OC)N2C(=O)CCl)cc1 [RSL3] | 0.748 | 0.513
CC(C)(C)N1C(=O)C(Nc2ccc(N3CCCCC3)cc2)=C(c2ccccc2)S1(=O)=O + COC(=O)c1ccc([C@H]2c3[nH]c4ccccc4c3C[C@H](C(=O)OC)N2C(=O)CCl)cc1 [RSL3] | 0.686 | 0.69
CCOC(=O)C(C)(C)Oc1ccc(Cl)cc1 [Clofibrate] + COC(=O)c1ccc([C@H]2c3[nH]c4ccccc4c3C[C@H](C(=O)OC)N2C(=O)CCl)cc1 [RSL3] | 0.728 | 0.619
c1ccc([C@H]2CN3CCSC3=N2)cc1 [Levamisole hydrochloride] + COC(=O)c1ccc([C@H]2c3[nH]c4ccccc4c3C[C@H](C(=O)OC)N2C(=O)CCl)cc1 [RSL3] | 0.704 | 0.53
N=C(N)NCCC(=O)O [3-Guanidinopropionic Acid] + COC(=O)c1ccc([C@H]2c3[nH]c4ccccc4c3C[C@H](C(=O)OC)N2C(=O)CCl)cc1 [RSL3] | 0.509 | 0.659
C[N+](C)(C)CC(O)CC(=O)[O-] (stereo not drawn) [L(-)-Carnitine] + COC(=O)c1ccc([C@H]2c3[nH]c4ccccc4c3C[C@H](C(=O)OC)N2C(=O)CCl)cc1 [RSL3] | 0.621 | 0.523
